eIF4E 4G PPI – blocks eIF4E binding to eIF4G. P63073+Q04637. TR-FRET eIF4E-eIF4GI(517-606) binding, 2 h. inhibition, % at 21.7 µM. actives 0.37% (n = 220,000). AID 782;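 active = inhibition above about 30%, limit read from the data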;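 also: 0% = full FRET control wells and 100% = background wells lacking eIF4GI fragment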
PABP polyA inh – PABP-poly(A) binding inhibition | PABP-poly(A) RNA binding, fluorescence polarization | P11940 | actives 1% (n = 290,000) | calls only at 35 µM | AID 2014;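 also: calls also rest on retests at 20 µM and on dose response follow-up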
eIF4H inh – inhibitors of RNA binding by human eIF4H. Q15056. inhibition, % at 35 µM. eIF4H fluorescence polarization binding assay. actives 0.94% (n = 290,000). AID 2012;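 also: calls also rest on retests at 20 µM and on dose response follow-up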
PABP1 MLLE inh – inhibitors of microRNA-mediated deadenylation, human PABP1 MLLE binding; P11940; GST-MLLE / FITC-PAM2 fluorescence polarization; inhibition, % at 20 µM; actives 0.36% (n = 360,000); AID 588489; in the data active = inhibition above about 35%, passing the limit was not always enough;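 also: plate controls were DMSO wells with GST-MLLE for no effect and wells lacking GST-MLLE protein for full effect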
PERK inhibitor – blocks human PERK kinase. actives 0.17% (n = 220,000). CHO PERK-DD fusion, SEAP luminescence translation reporter. Q9NZJ5. inhibition, % at 5.6 µM. AID 1416;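 active = inhibition above the mean inhibition of all tested compounds plus 3 SD, set separately per screening campaign, cut at about 2.9% in these data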;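 also: PERK kinase domain activated by AP20187 dimerizer at 100 nM; 0% = DMSO with dimerizer and 100% = rapamycin at 8.4 µM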
* marks the source's active call; other numbers are inactive results; i = inactive; ? = inconclusive; . = not tested or not shown; + = active, no number. Sampled rows, rich in hits. Any-hit rate of the full collection: about 1.6%. Unless noted, no rule for the calls is given here.

SMILES | eIF4E 4G PPI | PABP polyA inh | eIF4H inh | PABP1 MLLE inh | PERK inhibitor
O=C(O)c1cc(O)c2c(c1)[C@@H]([C@H]1c3cc(C(=O)O)cc(O)c3C(=O)c3c(O[C@@H]4O[C@H](CO)[C@@H](O)[C@H](O)[C@H]4O)cccc31)c1cccc(OC3O[C@H](CO)[C@@H](O)[C@H](O)[C@H]3O)c1C2=O (some centres undefined) | . | . | . | 29 | .
COc1ccc(CNC(=O)CCCC(=O)Nc2cccc(Br)c2)cc1 | . | i | 0 | -1 | .
CC1(N2CCCCC2)C(=O)c2ccccc2C1=O | 0 | + | + | 10 | 1
CC12CCC(O)CC1=CCC1C2CCC2(C)C1CCC21CCC(=O)O1 (centres undefined) | 5 | + | 12* | -4 | 0
CC(C)c1ccc(/C=C/C(=O)Nc2nn[nH]n2)cc1 | -1 | i | -5 | . | 0
C=CCOc1ccccc1/C=c1\sc2nc(=O)c(C)nn2c1=O | 4 | i | 69* | 16 | 1
COc1ccc(NC(=O)c2ccco2)cc1N | 1 | + | 92* | -2 | 1
FC(F)(F)c1cccc(Oc2ccc3c(C(F)(F)F)cc(C(F)(F)F)nc3n2)c1 | 6 | i | 4 | 7 | 3.7*
COc1cccc(OCc2nc3c4cnn(-c5ccccc5)c4ncn3n2)c1 | 1 | i | -5 | -5 | 0
O=C(NNC(=O)c1ccccc1C(=O)O)c1ccc(S(=O)(=O)N2CCCCC2)cc1 | . | i | -2 | 5 | .
CCc1c(C)c(C#N)c2[nH]c3ccccc3n2c1=S | 33* | i | 58 | -117 | 1
CCOc1ccc(/C=N/n2c(C3CCCCC3)n[nH]c2=S)cc1 | . | i | 10 | -75 | .
O=C1c2cccc3cccc(c23)C(=O)N1c1cccnc1 | 1 | i | -4 | -17 | 1
O=C(c1ccccc1)c1c(-c2ccccc2)[nH]n(-c2ccccc2)c(=O)c1=O | . | . | . | 8 | .
CN(C)CCCNc1cc(O)c2ncccc2c1 | . | . | . | 41* | .
O=C1C2CC=C(Cl)CC2C(=O)N1CCCCCCN1C(=O)C2CC=C(Cl)CC2C1=O (centres undefined) | 13 | + | 99* | 16 | -2
O=C(Nc1ccc(S(=O)(=O)Nc2nccs2)cc1)c1cnc(Cl)c(Cl)c1 | -4 | i | 0 | -63 | 0
Cc1cc(NS(=O)(=O)c2ccc(NC(=S)NC(=O)c3ccc(F)cc3)cc2)no1 | 1 | i | 2 | 40* | 1
O=c1c2c3c(sc2[nH]c(=S)n1Cc1ccco1)CCC3 | 30 | + | 81* | 5 | 1
Cc1ccc(NC(=O)COCC(=O)Nc2ccc(C)cc2)cc1 | . | i | 2 | -5 | .
CN(C)c1ccc(C(=O)NCC(c2cccs2)N2CCOCC2)cc1 (centres undefined) | . | . | . | 1 | .
NC(=O)c1ccccc1NC(=O)COC(=O)CSCc1cccc(Cl)c1 | . | . | . | 3 | .
COc1ccccc1C1NC(=O)NC(C)=C1C(=O)OCC1CCCCC1 (centres undefined) | . | . | . | -2 | .
Cc1sc2nc(COC(=O)c3ccc(N4CCCC4)c([N+](=O)[O-])c3)[nH]c(=O)c2c1C | 1 | + | ? | -84 | 1
O=C(Nc1nc(=O)c2ccccc2s1)c1ccc(F)cc1 | 7 | i | -3 | 38* | 0
SMILES | eIF4E 4G PPI | PABP polyA inh | eIF4H inh | PABP1 MLLE inh | PERK inhibitor
Cc1nc(NC(=S)NC(=O)c2ccco2)sc1C(=O)N(C)C | . | i | -4 | 41* | .
CC1(C)CC(=O)C(Sc2ccccc2[N+](=O)[O-])=C(O)C1 | 0 | i | 7 | 14 | 0
COc1ccc(C(=O)NC(=S)NCc2cccnc2)cc1OC | 1 | i | -3 | 23 | 1
CC(C)(C)N1CCC1CN (centres undefined) | 0 | i | 6 | 9 | 4.5*
Cc1cc(=O)n(CC(C)C)c(O)c1C#N | -2 | + | 119* | -1 | 1
CN1C(=O)C(C)(C)c2cc(S(=O)(=O)N3CCC(C(=O)NCc4ccccc4Cl)CC3)ccc21 | . | i | -9 | 3 | .
CCOC(=O)c1cc(-c2ccc(N3CCOCC3)cc2)nn1-c1ccccc1C(=O)O | 38* | i | 76 | 13 | 0
COC(=O)c1c(-c2ccco2)csc1NC(=O)C1CC=CCC1C(=O)O (centres undefined) | 4 | + | 85* | -9 | 2
CCCCCC(=O)Nc1cccc(C2=NOC3(C2)C[C@H](C(N)=O)N(C(=O)CC#N)C3)c1 (some centres undefined) | -7 | + | 103 | . | .
Cc1ccc(S(=O)(=O)c2c(N)n(/N=C/c3ccco3)c3nc4ccccc4nc23)cc1C | -3 | i | 9 | -14 | 1
